Several values for one entry are separate records, joined by “and”; a condition that tells them apart may be missing. Identical values can stand only once. Records with an inconclusive call do not appear. Some compounds were tested as several samples or in several runs, with calls that do not always agree. Activity calls are given as the source filed them. The call rests on the fitted dose curve; in most records, active means well fitted curve in the direction sought with a large enough effect; inconclusive means small, poorly fitted or top-dose-only effect, or another doubt; inactive means no such curve, though single readings can be large; an effect the other way counts as inactive or inconclusive.
Experiments:
WaGa = assay: qHTS assay to identify novel small-molecules to repurpose for Merkel cell carcinoma treatment (AID 1296009); conditions: MCC and control cell lines, CellTiter-Glo viability, 72 h; series mostly up to 46 µM; further: nearly all actives have a fitted effect of over 60% in size
Method in brief: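 72 hr, 37 degree celsius; NPC 8-pt / MIPE 11-pt dose response; compound pinned in DMSO; CellTiter-Glo, 10 min RT, luminescence; normalized to no-cell and DMSO controls.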

C33A = assay: Primary qHTS to identify gynecologic anti-cancer compounds using libraries of approved drugs and bioactive compounds (AID 1345084); conditions: Gynecologic cancer cell panel viability, ATPlite luminescence, 48 h; series mostly up to 57.5 µM; further: nearly all actives have a fitted effect of over 55% in size
Method in brief: (§1)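 Cells, 1,000 per well, plated 16 h, then exposed 48 h at 37 C to compounds. Viability by ATPlite luminescence after 15 min at room temperature.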

CASKI = assay: as above; conditions: Gynecologic cancer cell panel viability, ATPlite luminescence, 48 h; series mostly up to 57.5 µM
Method in brief: as §1

Es-2 = assay: as above; conditions: Gynecologic cancer cell panel viability, ATPlite luminescence, 48 h; series mostly up to 57.5 µM
Method in brief: as §1

HeLa = assay: as above; conditions: Gynecologic cancer cell panel viability, ATPlite luminescence, 48 h; series mostly up to 57.5 µM
Method in brief: as §1

Hek293T = assay: as above; conditions: Gynecologic cancer cell panel viability, ATPlite luminescence, 48 h, control line for the selectivity index; series mostly up to 57.5 µM
Method in brief: as §1

JEG-3 = assay: as above; conditions: Gynecologic cancer cell panel viability, ATPlite luminescence, 48 h; series mostly up to 57.5 µM
Method in brief: as §1

OV90 = assay: as above; conditions: Gynecologic cancer cell panel viability, ATPlite luminescence, 48 h; series mostly up to 57.5 µM
Method in brief: as §1

PA-1 = assay: as above; conditions: Gynecologic cancer cell panel viability, ATPlite luminescence, 48 h; series mostly up to 57.5 µM
Method in brief: as §1

SKOV3 = assay: as above; conditions: Gynecologic cancer cell panel viability, ATPlite luminescence, 48 h; series mostly up to 57.5 µM
Method in brief: as §1

Tov-21-G = assay: as above; conditions: Gynecologic cancer cell panel viability, ATPlite luminescence, 48 h; series mostly up to 57.5 µM
Method in brief: as §1

Tov112D = assay: as above; conditions: Gynecologic cancer cell panel viability, ATPlite luminescence, 48 h; series mostly up to 57.5 µM
Method in brief: as §1

[1] = Drug repurposing screens with cells derived from glioblastoma tumor samples (AID 1345199); conditions: GBM patient neurospheres viability, ATP luminescence, 48 h; further: nearly all actives have a fitted effect of over 40% in size
Method in brief: (§2)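 Four patient lines of CD133+ GBM neurospheres were screened at several concentrations; hits were retested in those lines plus three slower-growing GBM lines, using 48-hour treatment and ATP-based viability.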

astro = assay: as above; conditions: viability, ATP luminescence, 48 h; series mostly up to 45.9 µM
Method in brief: as §2

CAOV3 = assay: Primary qHTS to identify gynecologic anti-cancer compounds using libraries of approved drugs and bioactive compounds (AID 1345084); conditions: Gynecologic cancer cell panel viability, ATPlite luminescence, 48 h; series mostly up to 57.5 µM; further: nearly all actives have a fitted effect of over 55% in size
Method in brief: as §1

[2] = qHTS assay to identify inhibitors of the type 1 interferon - major histocompatibility complex class I in skeletal muscle: Counter screen cell viability and HiBit confirmation (AID 1347412); conditions: iHSKM muscle cells + IFN-b, HiBiT or CellTiter-Glo, 24 h; for activity change, negative = inhibition: at 45.9 µM (top of the series); on all read-outs here: nearly all actives have a fitted effect of over 60% in size
Method in brief: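 HLA-B*08:01–HiBiT knock-in immortalized human myoblasts (C25cl48) stimulated with 4.0 ng/ml human IFN-beta and dosed with compound in a 12-point 1:3 titration (top final 46 uM). After 24 hrs at 37 C, HiBiT lytic luminescence or CellTiter Glo ATP read out.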

[3] = at 45.9 µM (top of the series), tumour line B
[4] = at 45.9 µM (top of the series), tumour line D
[5] = at 46 µM (top of the series), tumour line A
[6] = at 46.1 µM (top of the series), tumour line C
On the % scale 0 is the no-effect control and ±100 the full control effect; potency means the concentration at half of the fitted maximal effect.

O=C1NC(=O)[C@@]2(CCOc3ccc(F)cc32)N1
inactive: Potency (WaGa) | Potency (C33A) | Potency (CASKI) | Potency (Es-2) | Potency (HeLa) | Potency (Hek293T) | Potency (JEG-3) | Potency (OV90) | Potency (PA-1) | Potency (SKOV3) | Potency (Tov-21-G) | Potency (Tov112D) | activity, negative = cell killing [1, 3] -4.87% | activity, negative = cell killing [1, 4] 4.44% | activity, negative = cell killing [1, 5] -16.6% | activity, negative = cell killing [1, 6] -0.68% | Potency (astro)

CCN(CC)CCNC(=O)c1c(C)[nH]c(/C=C2\C(=O)Nc3ccc(F)cc32)c1C
active: Potency (WaGa) 11.9 µM | Potency (CAOV3) 25.1 µM | Potency (OV90) 10 µM | Potency (PA-1) 10 µM | Potency (SKOV3) 8.91 µM | Potency ([1]; tumour line A) 11.2 µM | Potency ([1]; tumour line D) 28.2 µM | Potency (astro) 12.6 µM | Potency ([2]; HiBiT) 3.94 µM | Potency ([2]; Viability) 7.01 µM
inactive: Potency (C33A) | Potency (Hek293T) | Potency (JEG-3) | Potency (Tov112D) | activity, negative = cell killing [1, 6] 3.12%

CC(=O)O[C@@]12CO[C@@H]1C[C@H](O)[C@@]1(C)C(=O)[C@H](O)C3=C(C)[C@@H](OC(=O)[C@H](O)[C@@H](NC(=O)OC(C)(C)C)c4ccccc4)C[C@@](O)([C@@H](OC(=O)c4ccccc4)[C@H]21)C3(C)C
inactive: Potency (C33A) | Potency (CASKI) | Potency (Hek293T) | Potency (JEG-3) | Potency (OV90) | Potency (Tov112D) | activity change, negative = inhibition ([2]; HiBiT) -20.7% | activity change, negative = inhibition ([2]; Viability) -25.4%

CCCCCCCCCCCCCCCCCCOCC(O)CO (configuration not stated)
inactive: Potency (WaGa) | Potency (C33A) | Potency (CASKI) | Potency (Es-2) | Potency (HeLa) | Potency (Hek293T) | Potency (JEG-3) | Potency (OV90) | Potency (PA-1) | Potency (SKOV3) | Potency (Tov-21-G) | Potency (Tov112D) | Potency (astro)

CC(=O)Oc1c(C)c(C)c2c(c1C)CC[C@@](C)(CCC[C@H](C)CCC[C@H](C)CCCC(C)C)O2
inactive: Potency (C33A) | Potency (CAOV3) | Potency (CASKI) | Potency (Es-2) | Potency (HeLa) | Potency (Hek293T) | Potency (JEG-3) | Potency (OV90) | Potency (PA-1) | Potency (SKOV3) | Potency (Tov-21-G) | Potency (Tov112D) | Potency (astro)

CSc1ccc2c(c1)N(CCC1CCCCN1C)c1ccccc1S2 (configuration not stated)
active: Potency (WaGa) 23.7 µM | Potency (Tov112D) 28.2 µM | Potency ([1]; tumour line A) 2.82 µM | Potency ([1]; tumour line B) 20 µM | Potency ([1]; tumour line D) 5.01 µM | Potency (astro) 20 µM
inactive: Potency (Es-2) | Potency (HeLa) | Potency (Hek293T) | activity, negative = cell killing [1, 6] -0.209%

NC1[C@H]2CN(c3nc4c(cc3F)c(=O)c(C(=O)O)cn4-c3ccc(F)cc3F)C[C@@H]12 (some centres not stated)
inactive: Potency (CASKI) | Potency (JEG-3) | Potency (OV90) | Potency (Tov112D) | activity, negative = cell killing [1, 3] -29.1%
active: Potency (WaGa) 21.1 µM

CNCC(O)c1ccc(O)c(O)c1 (configuration not stated)
active: Potency (SKOV3) 28.2 µM
inactive: Potency (HeLa) | Potency (Hek293T) | Potency (JEG-3) | Potency (OV90) | Potency (Tov-21-G) | Potency (Tov112D)

COc1ccc2cc1Oc1ccc(cc1)C[C@H]1c3c(cc4c(c3Oc3cc5c(cc3OC)CCN(C)[C@@H]5C2)OCO4)CCN1C
10 µM (active) and inactive: Potency (OV90)
active: Potency (WaGa) 18.8 µM | Potency (PA-1) 28.2 µM
inactive: Potency (C33A) | Potency (CASKI) | Potency (Es-2) | Potency (HeLa) | Potency (Hek293T) | Potency (JEG-3) | Potency (Tov-21-G) | Potency (Tov112D)

CC1=C(CC(=O)O)c2cc(F)ccc2/C1=C\c1ccc(S(C)=O)cc1 (configuration not stated)
inactive: Potency (C33A) | Potency (CAOV3) | Potency (CASKI) | Potency (Es-2) | Potency (HeLa) | Potency (Hek293T) | Potency (JEG-3) | Potency (OV90) | Potency (PA-1) | Potency (SKOV3) | Potency (Tov-21-G) | Potency (Tov112D) | activity, negative = cell killing [1, 3] -9.8% | activity, negative = cell killing [1, 4] -10.1% | activity, negative = cell killing [1, 6] -18.8% | Potency (astro)

CN1CCCCC1CCN1c2ccccc2Sc2ccc(S(C)=O)cc21 (configuration not stated)
inactive: Potency (C33A) | Potency (CAOV3) | Potency (CASKI) | Potency (Es-2) | Potency (HeLa) | Potency (Hek293T) | Potency (JEG-3) | Potency (OV90) | Potency (PA-1) | Potency (SKOV3) | Potency (Tov-21-G) | Potency (Tov112D) | activity, negative = cell killing [1, 3] -8.07% | activity, negative = cell killing [1, 6] -16.7% and 11.5% | Potency (astro)

CC(=O)Oc1ccc(C2(c3ccc(OC(C)=O)cc3)C(=O)Nc3ccccc32)cc1
inactive: Potency (WaGa) | Potency (C33A) | Potency (CASKI) | Potency (Es-2) | Potency (HeLa) | Potency (Hek293T) | Potency (JEG-3) | Potency (PA-1) | Potency (SKOV3) | activity, negative = cell killing [1, 3] 0.963% and -11% | activity, negative = cell killing [1, 4] -19.5% and -4.76% | activity, negative = cell killing [1, 6] -13% and -13.5% | activity change, negative = inhibition ([2]; Viability) -23.2%
active: Potency (OV90) 8.91 µM

CC[C@H]1CN2CCc3cc(OC)c(OC)cc3[C@@H]2C[C@@H]1C[C@H]1NCCc2cc(OC)c(OC)cc21
active: Potency (CASKI) 0.355 µM | Potency (Es-2) 0.447 µM | Potency (HeLa) 0.398 µM | Potency (Hek293T) 0.282 µM | Potency (JEG-3) 11.2 µM | Potency (Tov-21-G) 3.55 µM | Potency (Tov112D) 0.355 µM | Potency ([2]; HiBiT) 0.787 µM
inactive: activity change, negative = inhibition ([2]; Viability) -15.7%

COc1ccc(S(=O)(=O)Nc2nnc(CC(C)C)s2)cc1
inactive: Potency (WaGa) | Potency (C33A) | Potency (CASKI) | Potency (Es-2) | Potency (HeLa) | Potency (Hek293T) | Potency (JEG-3) | Potency (OV90) | Potency (PA-1) | Potency (Tov-21-G) | Potency (Tov112D) | activity, negative = cell killing [1, 3] -4.51% and -11.1% | activity, negative = cell killing [1, 4] -10.6% and 2.66% | activity, negative = cell killing [1, 5] -18% | activity, negative = cell killing [1, 6] -23.9% | Potency (astro)

COc1ccc2[nH]c(S(=O)Cc3ncc(C)c(OC)c3C)nc2n1 (configuration not stated)
inactive: Potency (C33A) | Potency (CAOV3) | Potency (CASKI) | Potency (Es-2) | Potency (HeLa) | Potency (Hek293T) | Potency (JEG-3) | Potency (OV90) | Potency (PA-1) | Potency (SKOV3) | Potency (Tov-21-G) | Potency (Tov112D) | activity, negative = cell killing [1, 3] -28.9% | activity, negative = cell killing [1, 4] -21.6% | Potency (astro)
active: Potency ([1]; tumour line A) 11.2 µM

CN1[C@@H]2CC(OC(=O)[C@H](CO)c3ccccc3)C[C@H]1[C@@H]1O[C@@H]12 (some centres not stated)
inactive: Potency (C33A) | Potency (CASKI) | Potency (Es-2) | Potency (HeLa) | Potency (Hek293T) | Potency (JEG-3) | Potency (OV90) | Potency (PA-1) | Potency (SKOV3) | Potency (Tov-21-G) | Potency (Tov112D) | activity, negative = cell killing [1, 3] -8.37% and 0.366% | activity, negative = cell killing [1, 4] -25.9% and -16.8% | activity, negative = cell killing [1, 6] 15.6% and -2.3% | Potency (astro)

CNCCC(Oc1ccc(C(F)(F)F)cc1)c1ccccc1 (configuration not stated)
inactive: Potency (JEG-3) | Potency (Tov112D) | activity, negative = cell killing [1, 6] -4.69%
active: Potency (WaGa) 21.1 µM | Potency ([1]; tumour line A) 3.55 µM | Potency ([1]; tumour line B) 20 µM
